Tb PGK inh = T. brucei PGK inhibition. PGK/GAPDH coupled, Kinase-Glo luminescence, 60 min. Potency, µM (top dose mostly 57.5 µM), for the others: top-dose activity change, negative = inhibition, usual class: inhibitors. 380,000 tested, 0.043% active. P07378; also: potency is read from the fitted curve at half-maximal effect; % is scaled to controls: 0 for no effect and ±100 for the full control effect; nearly all actives have a fitted effect of over 60% in size
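Luminescent ATP detection (Kinase-Glo Plus) follows a 60-minute room-temperature incubation, with wells lacking PGK as controls. Buffer: 100 mM TEA (pH 7.6), 5 mM MgCl2, 0.01% Tween-20. Coupling enzyme GAPDH (100 nM final) supplies unstable 1,3-BPG in-well.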
PI4K2A inh = blocks human PI4K2A kinase activity. Q9BTU6. purified PI4K2A, ADP-Glo luminescence, 1 h; stronger effect = lower value. activity change, negative = inhibition, % at 76.9 µM. 420,000 tested, 0.13% active. AID 1346378; in the data active = activity change below about -50%; inconclusive = mostly about -30% to -49%;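 also: -100% = wells without enzyme as full effect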
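ADP-Glo luminescence measured ADP generated by PI4K2A enzyme (4 ug/mL before mixing) with 1.2 mM PI substrate (pre-mix) and 300 microM ATP (pre-mix). Tris pH7.5 buffer with MgCl2, Triton X-100; 1 h reaction at ambient temperature.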
CCT modulator = changes cytosolic chaperonin activity | purified chaperonin ATPase assay, HTRF ADP detection, 30 min | activity change, % (concentration not given with the values), hits read low | 360,000 tested, 0.3% active; in the data active = activity change below about -30%; also: % is scaled to controls: 0 for no effect and ±100 for the full control effect
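Enzyme 40 or 20 nM (batch-dependent) in Tris pH 7.4/KCl/MgCl2/DTT; cpd 76 uM single point; ATP 10 uM; 30 min 37 °C; Transcreener ADP HTRF detection, 30 min RT; ratio 665/615.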
PINK1 expr mod = changes PINK1 expression. Potency, µM (series often up to 76.6 µM), for inactives: at the top dose activation (PINK1 increase), actives largely listed as activators. 410,000 tested, 0.2% active. PINK1 immunofluorescence, high-content cytometry, 24 h; active = well fitted activation curve with a large enough effect; inconclusive = small, poorly fitted or top-dose-only effect; cell line not stated here; also: potency is read from the fitted curve at half-maximal effect; % of control where 0% means no effect; nearly all actives have a fitted effect of over 65% in size
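Cells are seeded, rested 12 hours, then given compound at five concentrations or DMSO for 24 hours. After fixation, blocking and antibody staining, PINK1 amount and mitochondrial localization are scored; CCCP serves as control.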
GLS inhibitor = blocks human kidney-isoform glutaminase activity. O94925. GLS enzymatic activity, qHTS titration. Potency, µM (top dose mostly 45.5 µM), inactives show at the top dose activity change, negative = inhibition, actives largely listed as inhibitors. 410,000 tested, 0.21% active. AID 624170; also: potency is read from the fitted curve at half-maximal effect; % is scaled to controls: 0 for no effect and ±100 for the full control effect
Target sequence (O94925 whole entry, looked up, canonical isoform): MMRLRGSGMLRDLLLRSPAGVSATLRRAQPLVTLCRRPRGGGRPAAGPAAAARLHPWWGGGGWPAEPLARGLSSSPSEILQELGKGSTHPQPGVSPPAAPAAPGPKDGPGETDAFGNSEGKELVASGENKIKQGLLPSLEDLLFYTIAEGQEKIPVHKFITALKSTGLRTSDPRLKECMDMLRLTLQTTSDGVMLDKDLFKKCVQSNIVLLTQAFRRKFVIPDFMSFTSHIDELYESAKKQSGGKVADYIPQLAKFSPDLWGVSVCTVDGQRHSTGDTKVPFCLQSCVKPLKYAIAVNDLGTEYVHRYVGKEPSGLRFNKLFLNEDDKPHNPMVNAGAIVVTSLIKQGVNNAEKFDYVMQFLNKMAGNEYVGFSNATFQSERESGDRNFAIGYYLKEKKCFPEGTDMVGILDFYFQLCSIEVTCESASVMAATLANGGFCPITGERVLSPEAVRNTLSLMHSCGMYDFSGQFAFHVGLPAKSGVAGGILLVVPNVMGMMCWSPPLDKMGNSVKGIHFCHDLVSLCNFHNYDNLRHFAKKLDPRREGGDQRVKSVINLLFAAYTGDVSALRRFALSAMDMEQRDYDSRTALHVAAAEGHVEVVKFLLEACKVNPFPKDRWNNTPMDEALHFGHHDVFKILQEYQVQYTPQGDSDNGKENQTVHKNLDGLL
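hKGA in 45 mM KH2PO4 pH 8.2, 0.02% Tween-20 with pin-transferred compounds; 1 mM L-glutamine (stock) plus glutamate oxidase/HRP/Amplex Red coupling added. Fluorescence read initially and after 30 min at RT.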
Numbers without * were called inactive; i = inactive; ? = inconclusive; . = no result given; [ ] = remark or other dose. An excerpt weighted towards active compounds, which were near 0.78% of everything screened. Unless noted, calls follow the shape of the dose curve; as a rule, active = well fitted curve in the direction sought with a large enough effect; inconclusive = small, poorly fitted or top-dose-only effect, or another doubt; inactive = no such curve, though single readings can be large; an effect the other way counts as inactive or inconclusive.

SMILES	Tb PGK inh	PI4K2A inh	CCT modulator	PINK1 expr mod	GLS inhibitor
CC(CN1CCOCC1)C(Cc1ccccc1)(Cc1ccccc1)C(=O)N1CCCC1 (centres undefined)	.	.	.	.	9%[99.4 µM]
O=C(COC(=O)c1cc(=O)[nH]c2ccc(Br)cc12)c1ccccc1	6%	-1	-33*	-4%	-21%
COc1cc(/C=C2\SC(c3ccccc3)=NC2=O)cc(Cl)c1O	-24%	-1	-43*	-1%	8.9µM*
N#CC1(c2ccc(F)cc2)CCC(=O)CC1	.	2	.	.	.
CCCCNc1c(-c2cccc(-c3ccc(OC)cc3)c2)nc2ccc(C)cn12	-2%	2	-35*	-2%	23%
CC(=O)N1CCN(c2nc3cc(C)ccc3cc2CN(C(=O)c2cccc3ccccc23)C2CC2)CC1	.	.	.	0%	.
Cc1ccccc1Nc1sc(C(=O)c2ccccc2)c(N)c1C(=O)NCc1ccc(Cl)cc1	2%	0	.	16µM*	3%
Cc1ccc(OCC(=O)N/N=C\c2ccc(C)o2)c([N+](=O)[O-])c1	-2%	4	1	45µM*	0%
CO[C@H]1[C@H](NC(=O)c2ccco2)c2ccccc2C12CCN(Cc1cnn(-c3ccccc3)c1)CC2	.	.	.	0%	.
CCCCCCn1c(=O)c2c(ncn2C)n(C)c1=O	.	0	.	.	.
CCOC(=O)C1CCN(Cc2ccccc2C(F)(F)F)CC1	16%	4	1	9%[38.3 µM]	-8%
NC1=NC(=O)/C(=C/c2ccc(-c3ccc(S(N)(=O)=O)cc3)o2)S1	-12%	-16	-1	32µM*	-4%
Cc1ccsc1CN1CCc2nnc(CCNC(=O)c3ccc(F)cc3)n2CC1	.	.	.	1%	.
O=C(N/N=C/c1ccc(O)cc1O)c1ccncc1	-3%	3	0	0%	13µM*
C=C1/C(=C\C=C2/CCC[C@@]3(C)[C@@H]([C@H](C)OCCC(C)(C)O)CC[C@@H]23)C[C@@H](O)C[C@@H]1O	.	.	.	.	-1%
O=C(NCCc1nnc2n1CCN(CC1CC=CCC1)CC2)c1ccc(F)cc1 (centres undefined)	.	.	.	-1%	.
COc1ccc(C(C(=O)NC2CCCC2)N(C(=O)c2snc(-c3ccc(F)cc3)c2N)c2ccc(F)cc2)cc1 (centres undefined)	2%	0	2	16µM*	-4%
NC(=O)c1sc2nc3c(c(-c4ccco4)c2c1N)CCC3	i	0	0	.	11%
Cc1cc(O)c2c(c1)C(=O)c1cccc(O)c1C2=O	.	.	.	1%	.
C/C=C(\C)C(=O)OC1CC(C)(C)C[C@H]2C3=CC[C@@H]4[C@@]5(C)CCC(O[C@@H]6O[C@@H](C(=O)O)[C@@H](O)C(O[C@@H]7OC[C@H](O)[C@@H](O)[C@@H]7O[C@@H]7OC(CO)C(O)[C@@H](O)[C@@H]7O)C6O[C@@H]6OC(CO)C(O)C(O)C6O)[C@@](C)(CO)[C@@H]5CC[C@]4(C)[C@]3(C)CC(O)[C@@]12CO (some centres undefined)	4%	-8	-1	-2%	13µM*
CC(C)C[C@H](NC(=O)[C@H](Cc1ccccc1)NC(=O)c1cnccn1)B(O)O	.	3	.	.	.
Cc1sc2ncnc(N)c2c1C	8%	9	-55*	1%	0%
O=C(N/N=C/c1ccncc1)c1ccccn1	-12%	1	0	-2%	1%
CCN(CC)c1ccc(/C=C/c2cccc[n+]2C)c(OC)c1	-6%	-6	-1	10µM*	?
Cc1ccc(OCCCc2c(C)n[nH]c2C)cc1	i	-2	-60*	4%	-6%
SMILES	Tb PGK inh	PI4K2A inh	CCT modulator	PINK1 expr mod	GLS inhibitor
COC(=O)c1cccc(NC(=O)c2ccc(OC)c(Cl)c2)c1	11%	-2	-78*	-1%	-5%
COc1ccc(-c2c[n+](CC(=O)OC3CC(C)CCC3C(C)C)c3n2CCC3)cc1 (centres undefined)	-7%	-3	-1	40µM*	2%
CCN(CC)c1ccc(C(=O)NN)cc1	-1%	10	2	-1%	-19%
CCN(C(=O)COC(=O)c1cccnc1)c1cccc2ccccc12	1%	0	-50*	0%	-2%
Cc1cccn2c(=O)c(/C=C(\C#N)c3nc4ccccc4[nH]3)c(Oc3ccc(C(C)(C)C)cc3)nc12	-9%	-8	.	?	18%
Cc1ccc(NC(=O)CN2C(=O)S/C(=C/c3ccc(-c4cc(C(=O)O)ccc4C)o3)C2=O)cc1C	20µM*	-12	-7	-1%[38.3 µM]	?
CCn1c2ccc(F)cc2c2nnc(NN)nc21	-8%	2	1	8%	20%
CC1CCC(NC(=O)C2(C)CCC(=O)N2Cc2cccnc2)CC1 (centres undefined)	1%	-3	-36*	1%	-2%
Cc1ccsc1C(=O)Nc1ccc(C(=O)O)cc1	-22%	-74*	-5	2%	7%
COc1ccccc1-c1ccnc(-n2ncc(C(=O)NCC3(N4CCOCC4)CCCC3)c2C)n1	.	.	.	1%	.
O=C(O)c1cccc(-n2sc3ccccc3c2=O)c1	-10%	-20	-1	-2%	8.9µM*
Cc1cc(Cl)ccc1OCC(=O)NNC(=O)c1ccco1	-7%	-1	-39*	-1%	32%
CCOC(=O)Cc1ccc2sc(-c3ccccc3)nc2c1	?	-72*	-1	0%	17%
COC(=O)c1cccc(C(=O)N2CCc3c(C(=O)OC)c(OCc4ccccn4)cc(=O)n3CC2)c1	.	.	.	-1%	.
CCCSc1ncc(Cl)c(C(=O)Nc2sc3c(c2C(N)=O)CCCC3)n1	.	3	.	8.9µM*	7%
COc1cccc(CNC(=O)c2c(OC)cc(=O)n3c2CCN(C(=O)c2ccc(Cl)cc2)CC3)c1	.	.	.	1%	.
CCC(NC(=O)c1ccc2nc(Cc3ccc(OC)cc3)oc2c1)c1ccncc1 (centres undefined)	i	-5	-84*	-2%	-1%
COc1ccc2nc3ccccc3nc2c1NC(=O)c1ccc(Br)cc1	i	-4	2	14µM*	-7%
CC[C@@H](C)[C@H](NC(=O)Cc1c(C)c2c(cc(C)c3c(C)c(C)oc32)oc1=O)C(=O)O	-10%	4	-3	1%	52%
Cc1cnc(C)c(-c2ccc(F)c3c2OC(CNC(=O)Cc2c(C)[nH]c4ccccc24)C3)n1 (centres undefined)	.	.	.	0%	.
O=c1ccc(N=Nc2ccccc2)ccc1O	-12%	-60*	-1	?	21%
C/C=C/C=C/C(=O)N1CC2(CC(c3cccc(NC(=O)/C=C/C)c3)=NO2)C[C@@H]1C(N)=O (some centres undefined)	-6%	-11	-2	1%	-11%
Cc1nonc1C(=O)N/N=C/c1ccncc1	-11%	-4	1	1%	0%
CCc1nc2cc(C(=O)N(C)CC3CCCN(C)C3)cc(NC(=O)c3ccccc3OC)c2n1C (centres undefined)	.	.	.	0%	.
CCCCCCc1cc2cc(S(=O)(=O)c3ccc(F)cc3)c(=O)oc2cc1O	-6%	-3	4	40µM*	-5%
Cc1cccc(NC(=S)NCCc2ccccc2)c1C	-6%	-4	-2	2%	-17%
